Compound activity deposited in PubChem BioAssay by National Center for Advancing Translational Sciences (NCATS).
This excerpt belongs to a sample that is enriched for hits.
UbGFP stabilizer = ubiquitin-GFP accumulation via proteasome inhibition; 67,000 tested, under 10 active; Potency, µM (highest dose often 45.9 µM), inactives show top-dose activation (GFP accumulation), most hits filed as activators; AID 526; Ubiquitin-GFP reporter cells, proteasome inhibition, GFP fluorescence; response scale: untreated = 0%, 10 µM MG-132 = 100%; active = well fitted activation curve with a large enough effect, not every such curve was filed as active; inconclusive = small, poorly fitted or top-dose-only effect, or another doubt; inactive = no such curve, though single readings can be large or run the other way
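U2OS cells stably expressing ubiquitin(G76V)-GFP, seeded overnight in 0.5% FBS medium, were exposed to compounds (qHTS, 46 uM to 2.9 nM) for 4 hr at 37 °C. GFP-positive cells were counted by laser cytometry (488 ex/515 em), normalized between basal and 10 uM MG-132.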
Caspase-1 inhib = allosteric or competitive inhibitors of human caspase-1. hit rate 0.03% among 75,000. Caspase-1 enzyme, Ac-WEHD-AFC fluorogenic rate. AID 900. Potency, µM (titrated, usually from 57.5 µM), for the others: top-dose activity change, negative = inhibition, hits mostly inhibitors;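 also: plate controls were vehicle for no effect and no substrate for full effect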
ALOX15 inhib = 15-hLO (ALOX15) enzyme inhibition | P16050 | purified 15hLO-1, xylenol orange hydroperoxide absorbance | Potency, µM (highest dose often 57.1 µM), for inactives: at the top dose activity change, negative = inhibition, most hits filed as inhibitors | hit rate 1.4% among 74,000 | AID 887; also: % is scaled to controls: 0 for no effect and ±100 for the full control effect; nearly all actives have a fitted effect of over 55% in size
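Readout: Fe(III)-xylenol orange absorbance, 573-to-405 nm ratio as reaction progress. Enzyme 40 nM purified human 15hLO-1, substrate 50 uM arachidonic acid, 6 min RT after 15 min compound preincubation; Hepes pH 7.5 buffer with Triton X-100.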
USP2a inh = inhibitors of human ubiquitin-specific protease USP2a; O75604; USP2a enzymatic assay, qHTS inhibition; Potency, µM (titrated, usually from 38.3 µM), without a hit: at the top dose activity change, negative = inhibition, usual class: inhibitors; hit rate 0.1% among 60,000; also: nearly all actives have a fitted effect of over 60% in size
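USP2 core (20 nM final) was preincubated with compound for 30 min at RT in 20 mM Tris-HCl pH 8.0, 2 mM CaCl2, 2 mM beta-mercaptoethanol; Ub-PLA2 (20 nM) plus NBD C6-HPC (20 uM) then added, fluorescence read after 2.5 h.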
Casp7 inh = caspase-7 (human) inhibition, allosteric or competitive; P55210; recombinant caspase-7, Ac-DEVD-AFC fluorescence rate; Potency, µM (titrated, usually from 57.5 µM), for inactives: top-dose activity change, negative = inhibition, hits mostly inhibitors; hit rate 0.02% among 75,000; AID 889; active = well fitted inhibition curve with a large enough effect in the main read-out, with a control signal flat, not every such curve was filed as active; inconclusive = small, poorly fitted or top-dose-only effect, or a change in a side signal; also: % of control where 0% means no effect
ALOX15B inhib = inhibitors of human 15-lipoxygenase 2 (ALOX15B). O15296. purified 15hLO-2, xylenol orange hydroperoxide absorbance. Potency, µM (titrated, usually from 57.1 µM), for inactives: at the top dose activity change, negative = inhibition, most hits filed as inhibitors. hit rate 0.56% among 110,000; also: % is scaled to controls: 0 for no effect and ±100 for the full control effect; nearly all actives have a fitted effect of over 60% in size
Target sequence (O15296 whole entry, looked up): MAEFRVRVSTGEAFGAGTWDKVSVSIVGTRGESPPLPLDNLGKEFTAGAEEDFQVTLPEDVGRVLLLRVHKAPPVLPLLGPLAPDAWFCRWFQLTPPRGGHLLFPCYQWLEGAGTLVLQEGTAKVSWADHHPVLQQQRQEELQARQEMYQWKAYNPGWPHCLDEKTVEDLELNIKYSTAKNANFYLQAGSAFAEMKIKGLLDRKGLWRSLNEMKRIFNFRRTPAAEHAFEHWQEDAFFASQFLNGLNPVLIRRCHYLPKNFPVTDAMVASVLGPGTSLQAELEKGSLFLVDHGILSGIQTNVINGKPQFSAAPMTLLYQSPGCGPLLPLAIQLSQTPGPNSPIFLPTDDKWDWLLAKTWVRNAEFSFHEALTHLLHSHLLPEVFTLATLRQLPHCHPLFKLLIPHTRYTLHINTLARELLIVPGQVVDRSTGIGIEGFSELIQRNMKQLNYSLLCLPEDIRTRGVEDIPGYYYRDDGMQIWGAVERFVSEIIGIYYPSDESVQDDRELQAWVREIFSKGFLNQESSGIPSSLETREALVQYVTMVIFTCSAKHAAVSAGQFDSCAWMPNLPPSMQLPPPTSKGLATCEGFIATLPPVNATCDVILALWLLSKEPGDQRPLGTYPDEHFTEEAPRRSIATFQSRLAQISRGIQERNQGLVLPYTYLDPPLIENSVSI
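Purified human 15hLO-2 (50 nM final) preincubated with compounds 15 min at room temperature in 25 mM Hepes pH 7.5, 0.01% Triton X-100, then 45 uM arachidonic acid added for 90 min; hydroperoxide detected via ferrous/xylenol orange, 573/405 nm absorbance ratio.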
Starred values were filed as active, the others as inactive; ! = not confirmed by another sample; [ ] = remark or other dose. Unless noted, calls follow the shape of the dose curve; as a rule, active = well fitted curve in the direction sought with a large enough effect; inconclusive = small, poorly fitted or top-dose-only effect, or another doubt; inactive = no such curve, though single readings can be large; an effect the other way counts as inactive or inconclusive. Potency is read from the fitted curve at half-maximal effect.

How did CC(C)C12CC[C@@]3(CC[C@H]4[C@@](C)(CCC[C@]4(C)C(=O)O)[C@@H]3C1)[C@@H](CN)C2 do in these assays?
UbGFP stabilizer: 9%[9.17 µM]; Caspase-1 inhib: 2%[11.5 µM]; ALOX15 inhib: 12%[11.4 µM]; Casp7 inh: -2%[11.5 µM]; ALOX15B inhib: -8%[11.4 µM]

What do the screens show for `CC1(C)C(=O)NC2=C1C(=O)C(=O)c1ccccc12`?
UbGFP stabilizer: 4%; Caspase-1 inhib: inconclusive; ALOX15 inhib: inconclusive; Casp7 inh: -13%; ALOX15B inhib: -7%

What do the screens show for `N[C@@H]1C=CC=C(C(=O)O)C1`?
UbGFP stabilizer: -5%; Caspase-1 inhib: 2%; ALOX15 inhib: -7%; USP2a inh: 9%; Casp7 inh: 2%; ALOX15B inhib: -4%

Results for Cc1ccc(C(=O)c2c(C)oc3c2C(=O)C(=O)c2ccccc2-3)cc1 ?
ALOX15B inhib: 25µM*

Results for Cc1nc(N2CCN(c3ccccc3)CC2)c2c3c(sc2n1)CCC3 ?
UbGFP stabilizer: -16%; Caspase-1 inhib: 0%; ALOX15 inhib: inconclusive; USP2a inh: 2%; Casp7 inh: -1%; ALOX15B inhib: 19%

Results for CC(=O)N1c2ccccc2NC2=C(C(=O)CCC2)C1c1cccnc1 (configuration not stated) ?
UbGFP stabilizer: -2%; Caspase-1 inhib: -1%; ALOX15 inhib: 3%; USP2a inh: 1.6µM*; Casp7 inh: 0%; ALOX15B inhib: -8%

How did O=C(O)CCc1ccc(-c2ccc(Br)cc2)n1Cc1ccco1 do in these assays?
UbGFP stabilizer: -3%; Caspase-1 inhib: -9%; ALOX15 inhib: 16µM*; USP2a inh: 34%; Casp7 inh: -16%; ALOX15B inhib: -9%

Results for O=C(Nc1cccc2ccccc12)N1CCN(Cc2ccccc2)CC1 ?
UbGFP stabilizer: 2%; Caspase-1 inhib: 0%; ALOX15 inhib: 0.63µM*; USP2a inh: 37%; Casp7 inh: 0%; ALOX15B inhib: -11%

Results for Fc1ccc(OCc2nc(-c3ccc(Br)o3)no2)c(F)c1 ?
UbGFP stabilizer: 16%; Caspase-1 inhib: -1%; ALOX15 inhib: 7.9µM*; Casp7 inh: -4%; ALOX15B inhib: -20%

How did Cc1ccc(-c2nc(C#N)c(NCc3cccc4c3OCO4)o2)cc1 do in these assays?
UbGFP stabilizer: -1%; Caspase-1 inhib: -2%; ALOX15 inhib: inconclusive; USP2a inh: -4%; Casp7 inh: 0%; ALOX15B inhib: -5%[11.4 µM]

What do the screens show for `COC(=O)/C=C\c1cc(O)ccc1O`?
UbGFP stabilizer: 4%; Caspase-1 inhib: -7%; ALOX15 inhib: inconclusive; Casp7 inh: -6%; ALOX15B inhib: inconclusive

What do the screens show for `Nc1cc(S(N)(=O)=O)ccc1SSc1ccc(S(N)(=O)=O)cc1N`?
UbGFP stabilizer: 1%[9.17 µM]; Caspase-1 inhib: -3%[11.5 µM]; ALOX15 inhib: -10%[11.4 µM]; Casp7 inh: -4%[11.5 µM]; ALOX15B inhib: inconclusive

How did CC/C=C1/OC(=O)c2ccccc21 do in these assays?
Caspase-1 inhib: -3%; ALOX15 inhib: -6%; Casp7 inh: -2%; ALOX15B inhib: 2%

What do the screens show for `COc1ccc(-c2cc(C(=O)N/N=C/c3ccc(OC)c(OC)c3)[nH]n2)cc1`?
Caspase-1 inhib: -3%; ALOX15 inhib: -4%; Casp7 inh: -1%

What do the screens show for `C=CC1=C(C)C2=NC1=CC1=NC(=CC3=NC(=CC4=NC(=C2)C(C)=C4CCC(=O)O)C(CCC(=O)O)=C3C)C(C=C)=C1C.[Zn]`?
UbGFP stabilizer: -3%; Caspase-1 inhib: -11%; ALOX15 inhib: 10µM*; Casp7 inh: -11%; ALOX15B inhib: 13µM*

How did N#CC1=C2SCN(Cc3ccco3)CN2C(=O)CC1c1ccc(Cl)cc1 (configuration not stated) do in these assays?
UbGFP stabilizer: 0%; Caspase-1 inhib: -5%; ALOX15 inhib: 13µM*; USP2a inh: 24%; Casp7 inh: -13%; ALOX15B inhib: inconclusive

What do the screens show for `Cc1ccc(C)n1-c1ccc(N2CCOCC2)cc1`?
UbGFP stabilizer: 0%; Caspase-1 inhib: -8%; ALOX15 inhib: 2.5µM*; USP2a inh: 34%; Casp7 inh: -2%; ALOX15B inhib: -29%

What do the screens show for `C=CC(C)(O)CC/C=C(\C)CCC=C(C)C` (configuration not stated)?
Caspase-1 inhib: 3%; ALOX15 inhib: 13µM*; USP2a inh: 2%; Casp7 inh: -1%; ALOX15B inhib: 5%

Results for CCNc1nc(SC(C)C(=O)Nc2ccccc2)nc(N2CCOCC2)n1 (configuration not stated) ?
UbGFP stabilizer: 2%; Caspase-1 inhib: -3%; ALOX15 inhib: 3%; USP2a inh: 1%; Casp7 inh: 0%; ALOX15B inhib: 0%

How did C=CCn1c2ccccc2c2nnc(SCN3C(=O)c4ccccc4C3=O)nc21 do in these assays?
UbGFP stabilizer: 3%[9.17 µM]; Caspase-1 inhib: -6%; ALOX15 inhib: -23%[11.4 µM]; USP2a inh: 22%[7.66 µM]; Casp7 inh: -2%; ALOX15B inhib: -20%

Results for O=C(NCCCCN1CCCC1)c1ccc(-n2c(=O)c(=O)[nH]c3ccccc32)cc1 ?
Caspase-1 inhib: -5%; ALOX15 inhib: -1%; Casp7 inh: -2%

How did Oc1ccccc1CNc1nc2ccccc2n1CCN1CCCCC1 do in these assays?
UbGFP stabilizer: 22%; Caspase-1 inhib: 2%; ALOX15 inhib: 13µM*; Casp7 inh: -3%; ALOX15B inhib: 5%

How did COc1ccc(-c2cc(C(=O)N/N=C\c3cc(OC)c(OC)c(OC)c3)[nH]n2)cc1 do in these assays?
Caspase-1 inhib: -4%; ALOX15 inhib: -8%; Casp7 inh: -2%

How did Cn1c(-c2ccc3c(c2)OCO3)cnc1NCc1cccc(Cl)c1 do in these assays?
UbGFP stabilizer: 1%; Caspase-1 inhib: 0%; ALOX15 inhib: 20µM*; USP2a inh: 5%; Casp7 inh: -3%; ALOX15B inhib: 10%

How did COC(=O)[C@H]1[C@@H]2C[C@H]3c4[nH]c5ccccc5c4CCN3C[C@@H]2CC[C@@H]1O do in these assays?
UbGFP stabilizer: 5%

What do the screens show for `Cc1occc1-c1nnc(SCC(=O)N2CCOCC2)o1`?
UbGFP stabilizer: 10%; Caspase-1 inhib: 2%; ALOX15 inhib: 2%; USP2a inh: -10%; Casp7 inh: 0%; ALOX15B inhib: -6%[11.4 µM]

How did Oc1ccc(-c2nc(-c3ccc(O)c(O)c3)cs2)cc1 do in these assays?
UbGFP stabilizer: 0%; Caspase-1 inhib: -3%; ALOX15 inhib: 1.6µM*; USP2a inh: 35%; Casp7 inh: -14%; ALOX15B inhib: 4µM*

How did Cc1ccccc1C(=O)NC(=S)Nc1sc2c(c1C#N)CCC(C)C2 (configuration not stated) do in these assays?
ALOX15B inhib: 25µM*

How did Cc1nc(N=Nc2cc(S(=O)(=O)O)c3cc([N+](=O)[O-])cc(S(=O)(=O)O)c3c2)c(COP(=O)(O)O)c(C=O)c1O do in these assays?
UbGFP stabilizer: 2%; Caspase-1 inhib: -5%; ALOX15 inhib: 10µM*!; USP2a inh: 13%; Casp7 inh: -14%; ALOX15B inhib: 1%

What do the screens show for `N#Cc1c2c(c(=S)n(-c3ccccc3)c1N)CCCC2`?
UbGFP stabilizer: -1%[9.17 µM]; ALOX15 inhib: 1.6µM*; USP2a inh: 57%[7.66 µM]; Casp7 inh: inconclusive; ALOX15B inhib: -23%
